Reference: PubChem BioAssay (NCI)
Compounds without any hit were thinned out: in the full panel of roughly 83,000, 20% have a hit.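 Plates (96-well) were seeded with cells, treated with compound at one concentration, and incubated for 48 hours before percent growth was determined.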 Active and inactive are the calls of the source. How the source made its calls: active means growth percent below 10; inactive means the rest.

These compounds were tested on HL-60(TB) leukemia (assay: NCI-60 one-dose screen, 48 h (100 = growth as untreated, 0 = no growth, -100 = all killed)). Conditions: 10 µM unless noted.

SMILES | growth
COc1ccc(-c2nc3c(c(C)nn3-c3ccc(F)cc3)c(=O)[nH]2)cc1 | 70% (inactive)
COc1ccc(/C=C2\NC(=O)NC2=O)cc1O | 102% (inactive)
O=C(O)C(=O)O | 151% (inactive)
CC(=O)c1cnc(-c2ccccc2)nc1CBr | 41.5% (inactive)
c1ccc2c(-c3nc(-c4c[nH]c5ccncc45)cs3)c[nH]c2c1 | 45.9% (inactive)
